# Reference: the supplement of paper PMC8728848
# The sample as a whole holds a higher share of the strongest signals than the screen did.
# B1: Mermaid1 (Stilbonema majum) (protein)
# chain: MGSSHHHHHHSSGLVPRGSHMAASGWLRSPQGTVVKLYRRSLSWSKADEFCKDVDGRLVVDRTADMHLFLIKNVLKEKKSRVWVGLRRTAPHSRTWIWSDGTRQNEDDLDANLWLRDEPNDAAGEEECALFMYSPWEKAWGLNDYLCRGGCRSYQFICEKWIR
# Assays:
# Assay in all cases: glycan array binding signal (z-score within array); higher = stronger binding
# Details in all cases: glycan notation: IUPAC condensed, linker removed
# [1] = target: Fuc(a1-2)Gal(b1-3)GalNAc(a1-3)[Fuc(a1-2)]Gal(b1-4)Glc
# Summary of the method: (§1)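 Columns mapping to the same glycan were averaged after glycan names were converted to IUPAC-condensed notation. The data come from 3228 arrays in the Consortium for Functional Glycomics database, limited to those with an available protein sequence. Binding is reported as a within-array Z-score averaged across arrays of one protein sequence and across linkers.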
# [2] = target: Fuc(a1-2)Gal(b1-3)[Fuc(a1-4)]GlcNAc
# Summary of the method: as §1
# [3] = target: Fuc(a1-2)Gal(b1-4)Glc6S
# Summary of the method: as §1
# [4] = target: Fuc(a1-2)Gal(b1-4)GlcNAc(b1-2)Man(a1-3)[Fuc(a1-2)Gal(b1-4)GlcNAc(b1-2)Man(a1-6)]Man(b1-4)GlcNAc(b1-4)[Fuc(a1-6)]GlcNAc
# Summary of the method: as §1
# [5] = target: Fuc(a1-2)Gal(b1-4)GlcNAc(b1-6)GalNAc
# Summary of the method: as §1
# [6] = target: Fuc(a1-2)Gal(b1-4)[Fuc(a1-3)]GlcNAc
# Summary of the method: as §1
# [7] = target: Fuc(a1-2)Gal6S(b1-3)GlcNAc6S
# Summary of the method: as §1
# [8] = target: Fuc(a1-2)Gal6S(b1-4)Glc
# Summary of the method: as §1
# [9] = target: Fuc(a1-2)[Gal(a1-3)]Gal(b1-3)GalNAc
# Summary of the method: as §1
# [10] = target: Fuc(a1-2)[Gal(a1-3)]Gal(b1-3)GlcNAc(b1-2)Man(a1-3)[Fuc(a1-2)[Gal(a1-3)]Gal(b1-3)GlcNAc(b1-2)Man(a1-6)]Man(b1-4)GlcNAc(b1-4)GlcNAc
# Summary of the method: as §1
# [11] = target: Fuc(a1-2)[Gal(a1-3)]Gal(b1-3)GlcNAc(b1-2)Man(a1-3)[Fuc(a1-2)[Gal(a1-3)]Gal(b1-3)GlcNAc(b1-2)Man(a1-6)]Man(b1-4)GlcNAc(b1-4)[Fuc(a1-6)]GlcNAc
# Summary of the method: as §1
# [12] = target: Fuc(a1-2)[Gal(a1-3)]Gal(b1-4)GlcNAc(b1-2)Man
# Summary of the method: as §1
# [13] = target: Fuc(a1-3)[Gal(b1-4)]GlcNAc(b1-2)Man(a1-3)[Fuc(a1-3)[Gal(b1-4)]GlcNAc(b1-2)Man(a1-6)]Man(b1-4)GlcNAc(b1-4)GlcNAc
# Summary of the method: as §1
# [14] = target: Fuc(a1-3)[Gal(b1-4)]GlcNAc(b1-3)Gal(b1-4)[Fuc(a1-3)]GlcNAc(b1-3)Gal(b1-4)[Fuc(a1-3)]GlcNAc
# Summary of the method: as §1
# [15] = target: Fuc(a1-3)[Gal3S(b1-4)]Glc
# Summary of the method: as §1
# [16] = target: Gal(a1-3)Gal(b1-3)[Fuc(a1-4)]GlcNAc(b1-2)Man(a1-3)[Gal(a1-3)Gal(b1-3)[Fuc(a1-4)]GlcNAc(b1-2)Man(a1-6)]Man(b1-4)GlcNAc(b1-4)GlcNAc
# Summary of the method: as §1
# [17] = target: Gal(a1-3)Gal(b1-4)GlcNAc(b1-2)Man
# Summary of the method: as §1
# [18] = target: Gal(a1-3)Gal(b1-4)GlcNAc(b1-6)GalNAc
# Summary of the method: as §1
# [19] = target: Gal(b1-3)GlcNAc(a1-6)Gal(b1-4)GlcNAc
# Summary of the method: as §1
# [20] = target: Gal(b1-3)GlcNAc(b1-2)[Gal(b1-3)GlcNAc(b1-6)]Man(a1-6)[Gal(b1-3)GlcNAc(b1-2)Man(a1-3)]Man(b1-4)GlcNAc(b1-4)GlcNAc
# Summary of the method: as §1
# [21] = target: Gal(b1-3)GlcNAc(b1-3)Gal(b1-4)GlcNAc(b1-2)[Gal(b1-3)GlcNAc(b1-3)Gal(b1-4)GlcNAc(b1-6)]Man(a1-6)[Gal(b1-3)GlcNAc(b1-3)Gal(b1-4)GlcNAc(b1-2)Man(a1-3)]Man(b1-4)GlcNAc(b1-4)[Fuc(a1-6)]GlcNAc
# Summary of the method: as §1
# [22] = target: Gal(b1-3)GlcNAc(b1-3)Gal(b1-4)GlcNAc(b1-3)Gal(b1-4)GlcNAc(b1-2)[Gal(b1-3)GlcNAc(b1-3)Gal(b1-4)GlcNAc(b1-3)Gal(b1-4)GlcNAc(b1-6)]Man(a1-6)[Gal(b1-3)GlcNAc(b1-3)Gal(b1-4)GlcNAc(b1-3)Gal(b1-4)GlcNAc(b1-2)Man(a1-3)]Man(b1-4)GlcNAc(b1-4)[Fuc(a1-6)]GlcNAc
# Summary of the method: as §1
# [23] = target: Gal(b1-3)[Neu5Ac(a2-6)]GlcNAc(b1-4)Gal(b1-4)Glc
# Summary of the method: as §1
# [24] = target: Gal(b1-4)Gal
# Summary of the method: as §1
# [25] = target: Gal(b1-4)GalNAc(a1-3)[Fuc(a1-2)]Gal(b1-4)GlcNAc
# Summary of the method: as §1
# [26] = target: Gal(b1-4)GlcNAc(b1-2)Man(a1-3)[Man(a1-6)]Man(b1-4)GlcNAc(b1-4)GlcNAc
# Summary of the method: as §1
# [27] = target: Gal(b1-4)GlcNAc(b1-2)[Gal(b1-4)GlcNAc(b1-4)]Man(a1-3)[Gal(b1-4)GlcNAc(b1-2)Man(a1-6)]Man(b1-4)GlcNAc(b1-4)GlcNAc
# Summary of the method: as §1
# [28] = target: Gal(b1-4)GlcNAc(b1-2)[Gal(b1-4)GlcNAc(b1-4)]Man(a1-3)[GlcNAc(b1-4)][Gal(b1-4)GlcNAc(b1-2)[Gal(b1-4)GlcNAc(b1-6)]Man(a1-6)]Man(b1-4)GlcNAc(b1-4)GlcNAc
# Summary of the method: as §1
# [29] = target: Gal(b1-4)GlcNAc(b1-2)[Gal(b1-4)GlcNAc(b1-6)]Man(a1-6)[Gal(b1-4)GlcNAc(b1-2)Man(a1-3)]Man(b1-4)GlcNAc(b1-4)GlcNAc
# Summary of the method: as §1
# [30] = target: Gal(b1-4)GlcNAc(b1-3)Gal(b1-4)GlcNAc(b1-2)[Gal(b1-4)GlcNAc(b1-3)Gal(b1-4)GlcNAc(b1-6)]Man(a1-6)[Gal(b1-4)GlcNAc(b1-3)Gal(b1-4)GlcNAc(b1-2)Man(a1-3)]Man(b1-4)GlcNAc(b1-4)GlcNAc
# Summary of the method: as §1
binder,measurement,setting,value
B1,glycan array binding signal (z-score),[1],-0.132
same,glycan array binding signal (z-score),[2],-0.578
same,glycan array binding signal (z-score),[3],2.97
same,glycan array binding signal (z-score),[4],3.06
same,glycan array binding signal (z-score),[5],-0.219
same,glycan array binding signal (z-score),[6],0
same,glycan array binding signal (z-score),[7],1.58
same,glycan array binding signal (z-score),[8],-0.65
same,glycan array binding signal (z-score),[9],3.08
same,glycan array binding signal (z-score),[10],-0.403
same,glycan array binding signal (z-score),[11],-0.259
same,glycan array binding signal (z-score),[12],-0.732
same,glycan array binding signal (z-score),[13],-0.717
same,glycan array binding signal (z-score),[14],-0.381
same,glycan array binding signal (z-score),[15],0.419
same,glycan array binding signal (z-score),[16],2.49
same,glycan array binding signal (z-score),[17],-0.331
same,glycan array binding signal (z-score),[18],-0.176
same,glycan array binding signal (z-score),[19],0.067
same,glycan array binding signal (z-score),[20],-0.787
same,glycan array binding signal (z-score),[21],4.98
same,glycan array binding signal (z-score),[22],6.8
same,glycan array binding signal (z-score),[23],-0.953
same,glycan array binding signal (z-score),[24],3.2
same,glycan array binding signal (z-score),[25],1.62
same,glycan array binding signal (z-score),[26],2.41
same,glycan array binding signal (z-score),[27],0.823
same,glycan array binding signal (z-score),[28],-1.01
same,glycan array binding signal (z-score),[29],-0.567
same,glycan array binding signal (z-score),[30],4.04
